# Measurements taken from the supplement of paper PMC10849652.
# Of roughly 7,900 targets only a part is listed; those with a hit were picked by preference. About 0.6% of all pairs of compound and target were hits. Values without a mark were called inactive.
# Legend:
# Test in all cases: log2 fold change, soluble protein after heating vs DMSO (PISA); higher = thermal stabilisation; K562 cells, 10 uM, 30 min; active = over 0.2 and 3.5 SD of the protein, either way, in both replicates (recomputed)
# [1] = compound: CC1=C(C=C(C=C1)NC(=O)C2=CC(=CC=C2)C(C)(C)C#N)NC3=CC4=C(C=C3)N=CN(C4=O)C
# Method in brief: (§1)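 Quantification of soluble protein used TMTpro 16plex LC-MS/MS, with channel sums equalised. Samples were the supernatant after 21,000xg for 90 min of pooled aliquots from K562 cells (2×10^6 cells/mL) treated with 10 μM compound for 30 min, heated for 3 min over 48°C-58°C, and extracted in PBS with 0.5% NP-40 at 4°C. Values, from duplicates, describe thermal stability against control samples on a log2 fold-change scale.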
# [2] = compound: CC1=C(C=C(C=C1)NC(=O)C2=CC(=CC=C2)N(C)C)NC(=O)C3=CC=C(C=C3)O
# Method in brief: as §1
# [3] = compound: CC1=CC=C(C=C1)SC2=C3C=C(SC3=CN=C2)C(=O)N
# Method in brief: as §1
# [4] = compound: CC1=NC(=CC=C1)C2=C(N=C(N2)C(C)(C)C)C3=CC4=NC=CN=C4C=C3
# Method in brief: as §1
# [5] = compound: CCCCN(Cc1ccc(C(=O)NO)cc1)C(=O)Nc1ccccc1 [Nexturastat A]
# Method in brief: as §1
# [6] = compound: CCCS(=O)(=O)Nc1ccc(F)c(C(=O)c2c[nH]c3ncc(-c4ccc(Cl)cc4)cc23)c1F [vemurafenib]
# Method in brief: as §1
# [7] = compound: CCCS(=O)(=O)Nc1ccc(F)c(C(=O)c2c[nH]c3ncc(Cl)cc23)c1F
# Method in brief: as §1
# [8] = compound: CCCc1cc(C)[nH]c(=O)c1CNC(=O)c1cc(-c2ccnc(N3CCN(C)CC3)c2)cc2c1cnn2C(C)C
# Method in brief: as §1
# [9] = compound: CCN(CC)Cc1ccc2cc(COC(=O)Nc3ccc(C(=O)NO)cc3)ccc2c1 [givinostat]
# Method in brief: as §1
# [10] = compound: CCN(CCCOc1ccc2c(Nc3cc(CC(=O)Nc4cccc(F)c4)[nH]n3)ncnc2c1)CCOP(=O)(O)O [barasertib]
# Method in brief: as §1
# [11] = compound: CC[C@@H]1C(=O)N(C)c2cnc(Nc3ccc(C(=O)NC4CCN(C)CC4)cc3OC)nc2N1C1CCCC1
# Method in brief: as §1
# [12] = compound: CC[C@@H]1C(=O)N(C)c2cnc(Nc3ccc(C(=O)N[C@H]4CC[C@H](N5CCN(CC6CC6)CC5)CC4)cc3OC)nc2N1C(C)C [volasertib]
# Method in brief: as §1
# [13] = compound: CC[C@H](C)N1C=C(C2=C(C=C(C=C21)C3=CN=C(C=C3)N4CCNCC4)C(=O)NCC5=C(C=C(NC5=O)C)C)C
# Method in brief: as §1
# [14] = compound: CC[C@H](C)[C@@H](C(=O)N[C@@H]([C@@H](C)O)C(=O)N[C@@H](CC(C)C)C(=O)[C@]1(CO1)C)NC(=O)[C@H]([C@@H](C)CC)N(C)C(=O)C [epoxomicin]
# Method in brief: as §1
# [15] = compound: CCn1c(C(=O)N(C2CC2)C2CC2)cc2c3c(ncn3C)c(Nc3cc(C)n(C)n3)nc21
# Method in brief: as §1
# [16] = compound: CCn1cc(-c2ccnc3[nH]c(-c4cccc(CN(C)C)c4)cc23)c(-c2ccc(NC(=O)N(C)C)cc2)n1
# Method in brief: as §1
# [17] = compound: CN(C)CC(=O)Nc1ccc2[nH]c(=O)c3ccccc3c2c1
# Method in brief: as §1
# [18] = compound: CN(CCOC1=CC=C(C=C1)C[C@H]2C(=O)NC(=O)S2)C3=CC=CC=N3 (racemic) [rosiglitazone]
# Method in brief: as §1
# [19] = compound: CN1C2=C(C3=C1C(=O)N(N=C3)CC4=CC(=CC=C4)N)SC(=C2)S(=O)C
# Method in brief: as §1
# [20] = compound: CN1CCC(CNc2ccc3ncc(-c4cccc(OC(F)(F)F)c4)n3n2)CC1
# Method in brief: as §1
# Chain of UniProt Q8TC12 (Q8TC12 whole entry, looked up): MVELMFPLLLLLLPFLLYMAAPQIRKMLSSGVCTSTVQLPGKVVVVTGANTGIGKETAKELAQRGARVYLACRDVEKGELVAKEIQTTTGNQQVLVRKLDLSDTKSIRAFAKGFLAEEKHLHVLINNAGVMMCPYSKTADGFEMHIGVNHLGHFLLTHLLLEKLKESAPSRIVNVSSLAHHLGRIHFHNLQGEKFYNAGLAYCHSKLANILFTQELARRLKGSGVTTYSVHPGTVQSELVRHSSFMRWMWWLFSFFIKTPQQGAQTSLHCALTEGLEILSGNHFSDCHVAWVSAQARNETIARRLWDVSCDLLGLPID
# Chain of UniProt Q86VR2 (Q86VR2 whole entry, looked up): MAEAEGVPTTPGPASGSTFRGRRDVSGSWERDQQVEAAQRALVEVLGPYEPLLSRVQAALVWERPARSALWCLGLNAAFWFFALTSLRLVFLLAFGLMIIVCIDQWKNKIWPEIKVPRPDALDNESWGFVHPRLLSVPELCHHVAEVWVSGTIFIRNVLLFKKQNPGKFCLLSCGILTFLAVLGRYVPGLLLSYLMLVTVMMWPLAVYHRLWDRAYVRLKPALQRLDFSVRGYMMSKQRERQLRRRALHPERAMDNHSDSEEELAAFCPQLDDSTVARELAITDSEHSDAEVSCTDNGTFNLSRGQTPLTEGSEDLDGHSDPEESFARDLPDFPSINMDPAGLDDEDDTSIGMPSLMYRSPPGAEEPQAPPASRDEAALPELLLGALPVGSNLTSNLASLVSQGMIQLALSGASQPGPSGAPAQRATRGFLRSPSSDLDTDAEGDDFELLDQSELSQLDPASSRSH
# Chain of UniProt Q92696 (Q92696 whole entry, looked up): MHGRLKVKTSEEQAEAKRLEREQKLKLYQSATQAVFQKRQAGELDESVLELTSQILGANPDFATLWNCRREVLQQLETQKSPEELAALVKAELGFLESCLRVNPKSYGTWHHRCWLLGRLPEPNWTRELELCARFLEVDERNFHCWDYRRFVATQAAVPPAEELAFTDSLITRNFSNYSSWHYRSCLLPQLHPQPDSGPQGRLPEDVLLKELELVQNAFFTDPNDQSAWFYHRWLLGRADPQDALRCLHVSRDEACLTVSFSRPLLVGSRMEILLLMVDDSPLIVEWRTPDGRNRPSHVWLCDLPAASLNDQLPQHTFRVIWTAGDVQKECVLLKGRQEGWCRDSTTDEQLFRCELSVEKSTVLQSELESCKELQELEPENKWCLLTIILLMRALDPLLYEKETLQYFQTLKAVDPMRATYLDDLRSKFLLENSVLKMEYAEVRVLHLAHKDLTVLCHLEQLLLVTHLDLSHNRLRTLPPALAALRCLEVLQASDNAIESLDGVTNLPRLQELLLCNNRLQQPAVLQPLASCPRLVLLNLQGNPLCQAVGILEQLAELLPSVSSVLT
# Chain of UniProt Q53H47 (Q53H47 whole entry, looked up): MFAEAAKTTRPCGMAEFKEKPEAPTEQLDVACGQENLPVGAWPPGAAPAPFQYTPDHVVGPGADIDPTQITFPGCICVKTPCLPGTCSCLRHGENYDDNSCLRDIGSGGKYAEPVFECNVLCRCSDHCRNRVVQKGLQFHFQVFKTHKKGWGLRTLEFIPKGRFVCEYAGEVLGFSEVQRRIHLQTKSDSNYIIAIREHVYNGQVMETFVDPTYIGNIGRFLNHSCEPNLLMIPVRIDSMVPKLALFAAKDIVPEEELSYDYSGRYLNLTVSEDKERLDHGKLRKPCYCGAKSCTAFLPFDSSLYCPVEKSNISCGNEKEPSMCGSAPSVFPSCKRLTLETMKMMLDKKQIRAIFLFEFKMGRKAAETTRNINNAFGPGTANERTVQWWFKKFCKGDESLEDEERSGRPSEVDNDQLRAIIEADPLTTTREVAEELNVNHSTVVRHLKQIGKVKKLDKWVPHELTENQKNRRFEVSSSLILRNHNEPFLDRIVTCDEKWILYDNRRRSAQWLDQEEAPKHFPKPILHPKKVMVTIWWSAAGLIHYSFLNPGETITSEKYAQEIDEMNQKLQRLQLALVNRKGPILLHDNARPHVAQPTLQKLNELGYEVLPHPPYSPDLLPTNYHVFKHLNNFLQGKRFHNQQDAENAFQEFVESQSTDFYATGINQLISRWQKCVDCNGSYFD
# Chain of UniProt O95059 (O95059 whole entry, looked up): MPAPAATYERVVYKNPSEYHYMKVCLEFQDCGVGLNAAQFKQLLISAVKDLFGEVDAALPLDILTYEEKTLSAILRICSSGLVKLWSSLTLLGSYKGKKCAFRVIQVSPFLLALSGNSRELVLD
# Chain of UniProt Q96D15 (Q96D15 whole entry, looked up): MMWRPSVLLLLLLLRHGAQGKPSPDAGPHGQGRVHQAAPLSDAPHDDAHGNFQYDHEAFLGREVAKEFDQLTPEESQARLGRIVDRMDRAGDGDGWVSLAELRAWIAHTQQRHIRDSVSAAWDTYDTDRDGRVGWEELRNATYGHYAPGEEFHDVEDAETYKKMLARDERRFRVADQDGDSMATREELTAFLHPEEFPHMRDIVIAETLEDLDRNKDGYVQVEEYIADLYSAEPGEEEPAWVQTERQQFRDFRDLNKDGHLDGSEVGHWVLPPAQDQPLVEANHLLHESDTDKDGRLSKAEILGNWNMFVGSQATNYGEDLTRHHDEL
# Chain of UniProt Q9UBS8 (Q9UBS8 whole entry, looked up): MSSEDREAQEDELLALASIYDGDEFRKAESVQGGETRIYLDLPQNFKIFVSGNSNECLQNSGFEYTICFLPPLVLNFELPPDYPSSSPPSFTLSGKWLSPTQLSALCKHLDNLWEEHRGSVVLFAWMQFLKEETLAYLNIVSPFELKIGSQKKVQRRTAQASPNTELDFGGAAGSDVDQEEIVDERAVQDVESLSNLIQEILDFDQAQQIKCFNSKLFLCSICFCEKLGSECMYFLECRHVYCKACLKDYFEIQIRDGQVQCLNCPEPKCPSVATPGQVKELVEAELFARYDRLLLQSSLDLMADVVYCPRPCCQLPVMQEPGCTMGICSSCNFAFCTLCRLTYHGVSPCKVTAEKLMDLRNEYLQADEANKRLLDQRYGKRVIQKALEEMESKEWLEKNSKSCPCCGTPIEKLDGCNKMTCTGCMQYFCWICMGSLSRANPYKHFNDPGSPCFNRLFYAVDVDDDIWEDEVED
# Chain of UniProt Q8N0T1 (Q8N0T1 whole entry, looked up): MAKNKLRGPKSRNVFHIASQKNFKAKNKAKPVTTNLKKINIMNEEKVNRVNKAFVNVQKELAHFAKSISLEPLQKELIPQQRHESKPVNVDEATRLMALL
# Chain of UniProt Q9Y6Y8 (Q9Y6Y8 whole entry, looked up): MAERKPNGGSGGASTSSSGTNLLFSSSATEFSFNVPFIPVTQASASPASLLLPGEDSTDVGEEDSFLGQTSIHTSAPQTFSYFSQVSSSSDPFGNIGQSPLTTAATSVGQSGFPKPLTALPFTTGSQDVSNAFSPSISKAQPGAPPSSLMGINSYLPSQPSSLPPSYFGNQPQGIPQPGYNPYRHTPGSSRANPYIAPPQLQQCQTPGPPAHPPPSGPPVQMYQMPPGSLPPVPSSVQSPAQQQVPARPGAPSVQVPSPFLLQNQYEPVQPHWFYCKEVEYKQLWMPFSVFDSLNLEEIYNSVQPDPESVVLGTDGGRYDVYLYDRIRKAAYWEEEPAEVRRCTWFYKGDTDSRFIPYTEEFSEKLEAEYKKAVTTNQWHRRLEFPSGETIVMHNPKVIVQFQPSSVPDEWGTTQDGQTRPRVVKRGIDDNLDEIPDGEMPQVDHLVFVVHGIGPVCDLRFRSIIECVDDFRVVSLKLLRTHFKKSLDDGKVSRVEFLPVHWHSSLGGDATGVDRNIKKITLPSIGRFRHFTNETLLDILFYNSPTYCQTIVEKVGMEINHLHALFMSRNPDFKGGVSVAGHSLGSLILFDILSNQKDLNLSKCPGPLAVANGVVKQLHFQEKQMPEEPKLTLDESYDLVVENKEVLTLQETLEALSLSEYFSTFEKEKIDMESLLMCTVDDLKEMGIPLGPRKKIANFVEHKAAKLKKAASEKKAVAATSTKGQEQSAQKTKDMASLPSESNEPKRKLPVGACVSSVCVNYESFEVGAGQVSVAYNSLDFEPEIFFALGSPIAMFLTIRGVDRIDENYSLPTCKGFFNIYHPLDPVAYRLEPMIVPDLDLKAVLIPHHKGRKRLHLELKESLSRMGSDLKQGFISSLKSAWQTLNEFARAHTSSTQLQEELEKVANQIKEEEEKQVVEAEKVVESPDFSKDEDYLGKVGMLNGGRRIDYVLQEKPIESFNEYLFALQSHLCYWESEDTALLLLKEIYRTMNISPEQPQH
# Chain of UniProt O00560 (O00560 whole entry, looked up): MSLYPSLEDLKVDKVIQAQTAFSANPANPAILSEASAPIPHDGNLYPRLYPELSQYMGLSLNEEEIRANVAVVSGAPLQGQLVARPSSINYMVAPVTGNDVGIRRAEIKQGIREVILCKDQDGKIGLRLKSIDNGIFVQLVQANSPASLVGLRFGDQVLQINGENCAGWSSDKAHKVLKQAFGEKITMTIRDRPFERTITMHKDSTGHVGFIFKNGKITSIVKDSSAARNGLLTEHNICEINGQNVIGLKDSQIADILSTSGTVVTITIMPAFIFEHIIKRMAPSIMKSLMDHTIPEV
# Chain of UniProt Q96EE3 (Q96EE3 whole entry, looked up): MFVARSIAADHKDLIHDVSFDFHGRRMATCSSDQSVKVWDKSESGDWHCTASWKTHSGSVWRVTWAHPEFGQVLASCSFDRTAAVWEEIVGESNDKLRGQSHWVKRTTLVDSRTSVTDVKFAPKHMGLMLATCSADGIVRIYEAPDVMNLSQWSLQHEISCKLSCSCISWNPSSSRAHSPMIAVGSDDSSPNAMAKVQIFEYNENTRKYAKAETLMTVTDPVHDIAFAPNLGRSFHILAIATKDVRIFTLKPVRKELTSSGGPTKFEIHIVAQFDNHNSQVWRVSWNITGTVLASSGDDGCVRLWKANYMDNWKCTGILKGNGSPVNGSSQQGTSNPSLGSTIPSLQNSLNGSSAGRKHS
Target,log2 fold change [1],log2 fold change [2],log2 fold change [3],log2 fold change [4],log2 fold change [5],log2 fold change [6],log2 fold change [7],log2 fold change [8],log2 fold change [9],log2 fold change [10],log2 fold change [11],log2 fold change [12],log2 fold change [13],log2 fold change [14],log2 fold change [15],log2 fold change [16],log2 fold change [17],log2 fold change [18],log2 fold change [19],log2 fold change [20]
RBIS (UniProt Q8N0T1),-0.099,-0.011,-0.055,0.023,-0.012,-0.002,-0.063,-0.074,-0.02,-0.009,0.105,0.06,-0.012,0.204,0.034,0.075,-0.108,-0.008,0.026,-0.034
RABGGTA (UniProt Q92696),0.019,0.04,-0.004,0.002,-0.084,0.003,0.005,-0.023,-0.024,0.017,0.029,-0.087,-0.013,0.021,-0.032,-0.051,-0.015,0.054,-0.111,-0.023
SETMAR (UniProt Q53H47),0.128,0.061,-0.023,-0.049,-0.041,0.018,0.021,0.01,-0.036,0.051,-0.071,-0.045,0.058,0.045,-0.047,0.015,0.012,0.005,-0.045,0.108
RANBP2 (UniProt P49792),0.089,-0.07,-0.041,0.04,0.221,-0.086,0.03,-0.072,0.046,0.036,0.058,-0.006,-0.008,0,-0.063,0.099,0.026,0.03,-0.033,-0.052
SEC23IP (UniProt Q9Y6Y8),0.016,0.041,0.041,0.012,0.022,0.051,0.056,0.024,0.047,0.016,-0.069,-0.005,0.032,-0.009,-0.101,-0.057,0.012,0.289,-0.008,-0.133
RSPRY1 (UniProt Q96DX4),0.106,-0.026,-0.183,-0.035,-0.021,0.034,-0.031,-0.107,-0.007,-0.004,0.082,-0.001,-0.019,0.034,0.006,-0.034,-0.014,0.011,-0.176,0.219 (active)
REL (UniProt Q04864),0.001,-0.044,0.033,-0.004,-0.053,0.044,0.077,-0.022,0.101,0.079,0.045,-0.176,-0.022,0.043,-0.062,0.159,0.003,0.063,0.011,0.141
RCN3 (UniProt Q96D15),-0.055,0.029,-0.028,-0.073,0.077,-0.003,-0.053,-0.145,-0.023,-0.011,-0.033,0.053,-0.031,-0.118,0,-0.007,-0.019,0.029,-0.03,-0.234
RBM8A (UniProt Q9Y5S9),-0.025,-0.024,-0.02,0.075,-0.069,0.024,-0.001,0.04,-0.032,0.043,-0.051,-0.041,0.038,0.005,0.021,0.014,-0.037,-0.004,-0.035,0.065
RECQL (UniProt P46063),0.028,-0.012,0.011,0.039,-0.002,-0.009,0.063,-0.007,0.038,-0.002,-0.032,-0.014,0.002,0,0.009,-0.021,0.016,0.032,-0.076,0.058
RPP14 (UniProt O95059),0.086,0.01,-0.031,-0.015,0.129,-0.004,0.004,-0.037,-0.116,-0.087,0.079,0.07,-0.048,-0.06,0.013,0.08,-0.04,-0.021,-0.076,0.244 (active)
RETREG3 (UniProt Q86VR2),-0.006,0.014,0.148,0.13,0.062,0.043,0.055,-0.044,-0.048,0.023,-0.04,-0.132,0,0.048,0.026,-0.043,0.008,0.016,-0.02,-0.149
"SART3, A0A499FI31",0.015,-0.05,-0.014,0.04,-0.043,0.023,0.072,-0.013,0.012,0.022,-0.235,-0.557 (active),0.061,0.065,-0.008,-0.017,0.017,0.038,-0.056,-0.211
RPS21 (UniProt P63220),-0.007,0.01,-0.042,-0.007,-0.033,-0.077,-0.072,-0.038,-0.015,-0.016,0.089,0.238 (active),-0.04,0.028,0.028,0.055,-0.045,-0.019,-0.004,0.073
RBM27 (UniProt Q9P2N5),0.031,-0.008,0.01,-0.018,0.025,-0.008,0.09,0.041,0.013,0.009,-0.141,-0.296 (active),0.014,0.014,-0.11,0.001,0.027,0.055,-0.013,-0.068
RPS27A (UniProt P62979),-0.023,-0.011,-0.179,-0.075,0.368,-0.126,-0.224,0.152,-0.109,-0.119,-0.061,0.36,0.05,-0.078,0.021,0.033,-0.153,-0.145,0.155,0.194
RPS9 (UniProt P46781),0.039,0,-0.073,-0.016,0.104,-0.107,-0.066,0.087,0.038,-0.114,0.203,0.339,0.02,-0.24,0.025,0.088,-0.095,-0.078,0.174,0.146
SERPINA7 (UniProt P05543),-0.121,0.496,0.067,-0.021,0.086,-0.06,-0.271,-0.349,-0.043,-0.127,0.055,0.309,0.044,-0.68 (active),0.073,0.036,-0.123,-0.014,0.255,0.279
SDCBP (UniProt O00560),0.007,0.021,0.009,0.025,0.001,0.051,0.041,-0.176,-0.027,-0.039,-0.223,-0.249,0.01,-0.043,0.059,-0.01,-0.061,-0.008,0.045,-0.229
RNF14 (UniProt Q9UBS8),0.039,-0.034,0.004,0.05,-0.04,0.026,0.04,0.029,-0.07,0.036,-0.054,-0.288 (active),0.037,-0.075,0.002,-0.032,-0.019,0.032,-0.049,-0.025
RPS14 (UniProt P62263),0.03,0,-0.041,-0.004,0.102,-0.066,-0.038,0.046,0.023,-0.04,0.043,0.362,0.023,-0.031,0.015,0.122,-0.066,-0.056,0.095,0.158
SEH1L isoform 1 (UniProt Q96EE3),-0.004,0.015,0.005,-0.019,0.011,0.005,0.048,-0.033,0.005,0.008,-0.044,0.466 (active),-0.019,-0.057,-0.009,-0.041,-0.013,-0.01,-0.054,0.027
RDH11 (UniProt Q8TC12),0.068,-0.054,0.019,-0.016,0.011,0.042,0.035,0.007,0.066,0.057,-0.213,-0.543 (active),0.015,0.045,-0.024,-0.072,0.037,-0.041,0.027,-0.466 (active)
